Compounds with a hit are over-represented: about 5.6% of the library has one in this group of screens.
PfGluPho inh: PfG6PD (Plasmodium falciparum) enzyme inhibition; PfGluPho enzyme, NADPH resazurin-diaphorase fluorescence; inhibition, % at 20 µM; hit rate 0.78% among 350,000;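 active means inhibition reaching at least a set limit at 20 µM in the primary screen, cut at about 59% in these data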;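 further: 0% = DMSO wells with substrate and 100% = DMSO wells lacking glucose-6-phosphate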
M18AAP inhibitor: blocks P. falciparum M18 aspartyl aminopeptidase | recombinant PfM18AAP, H-Glu-NHMec fluorogenic cleavage | inhibition, % at 7.35 µM | hit rate 1.2% among 290,000 | AID 1822;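 active means inhibition above the campaign mean inhibition over all tested compounds plus 3 SD, cut at about 28% in these data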;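 further: 0% = plate median of test compound wells and 100% = 2 mM ZnCl2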
ALR H2O2 inh: blocks human ALR sulfhydryl oxidase activity. inhibition, % (concentration not given with the values). P55789. hit rate 3.8% among 290,000. purified ALR, DTT oxidation, H2O2 HRP-luminol luminescence;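 active means mean replicate inhibition above about 79%, with every replicate also reaching it, limit read from the data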
Target sequence (P55789 whole entry, looked up): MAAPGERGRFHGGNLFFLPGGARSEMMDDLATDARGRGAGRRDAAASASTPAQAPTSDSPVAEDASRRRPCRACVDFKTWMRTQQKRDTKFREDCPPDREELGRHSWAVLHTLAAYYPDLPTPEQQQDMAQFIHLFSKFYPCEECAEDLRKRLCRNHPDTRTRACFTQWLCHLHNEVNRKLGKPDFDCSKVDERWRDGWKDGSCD
Cardio protect: myocardial damage modulation in H9c2 cells | protection from H2O2 cell death, % at 20 µM | hit rate 0.63% among 360,000 | H9c2 cardiomyocytes, H2O2 injury protection, ATPLite, 2 h;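 active means compounds giving at least 50% protection of heart cells from peroxide-induced death in the single-dose screen, raw or plate-pattern-corrected value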;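 further: 0% = DMSO wells with peroxide and 100% = DMSO wells without peroxide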
PHOSPHO1 block: blocks human PHOSPHO1 phosphatase activity | recombinant PHOSPHO1, absorbance phosphatase assay | AID 1565 | Q8TCT1 | inhibition, % at 13.3 µM | hit rate 1.1% among 290,000; in the data active means inhibition above about 60%
Target sequence (Q8TCT1 whole entry, looked up): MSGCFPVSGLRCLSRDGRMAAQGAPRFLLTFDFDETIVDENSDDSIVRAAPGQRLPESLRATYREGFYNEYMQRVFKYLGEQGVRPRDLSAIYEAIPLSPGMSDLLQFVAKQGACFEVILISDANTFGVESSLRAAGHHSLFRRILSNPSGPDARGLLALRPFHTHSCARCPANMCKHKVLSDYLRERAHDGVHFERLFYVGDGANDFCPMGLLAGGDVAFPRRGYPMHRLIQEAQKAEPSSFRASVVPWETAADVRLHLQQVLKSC
Numbers without * were called inactive; . = no result shown.

SMILES	PfGluPho inh	M18AAP inhibitor	ALR H2O2 inh	Cardio protect	PHOSPHO1 block
CCOC(=O)Cc1csc(NC(=O)c2cc3c(s2)CCCC3)n1	6	-11	14	-16	5
COc1cccc(/C=N/NC(=O)c2oc3nc(-c4ccccc4)cc(-c4ccco4)c3c2N)c1	-2	-4	-16	56*	27
CCN(CCNCC(O)COc1ccccc1C(C)C)c1cccc(C)c1 (stereo not given)	15	3	99*	-20	33
Cc1ccc(O)c(C(=O)CC(=O)c2ccc(C(C)(C)C)cc2)c1	-22	2	-11	57*	-18
O=[N+]([O-])c1ccc(Cl)c(/C=N/n2c(-c3ccncc3)n[nH]c2=S)c1	21	5	-8	8	-83
Cc1ccc(C(=O)N2CCCC(C(=O)Nc3cccc(-c4ccc(F)cc4)c3)C2)cn1 (stereo not given)	-16	-1	-11	-2	16
Cc1ccc(S(=O)(=O)Oc2ccccc2-c2ccccc2)cc1	44	.	.	-13	.
COc1cc(C(=O)N2CCN(c3ccccc3)CC2)c2ccccc2n1	1	.	.	-1	.
CSc1ccc(CNc2ccccn2)cc1	-1	-19	0	-29	76*
CCOC(=O)C1CCN(C(=O)c2ccc3c(Cl)c4c(nc3c2)CCCC4)CC1	20	4	95*	2	16
CCOC(=S)SCc1cn2ccccc2n1	0	13	98*	9	-8
CC(C)(C)OC(=O)N1CC2(CCCCC2)CC1Cc1ccc(C(F)(F)F)cc1 (stereo not given)	9	.	.	-2	.
Cc1nnc(SCc2nc3ccccc3s2)n1-c1ccccc1	35	1	-131	-6	-16
O=C(NCC(c1ccco1)N1CCCCC1)C(c1ccccc1)c1ccccc1 (stereo not given)	-5	-5	94*	-3	-8
CCOC(=O)N1Cc2cc3ccccc3nc2C1	3	.	.	-2	.
CC(C)C(NS(=O)(=O)c1cccs1)C(=O)NCCN1CCN(c2ccccc2)CC1 (stereo not given)	2	7	99*	7	34
CCc1ccc(-n2c(Cn3nc(C(F)(F)F)cc3C)n[nH]c2=S)cc1	15	4	4	-3	89*
O=C(CSC1=NCCS1)Nc1ccc2ccccc2c1	2	1	99*	-5	57
CCc1ccc(NC(=O)NNC(=O)CCc2ccccc2)cc1	-5	-1	-10	-1	21
O=C(CCC1CCCC1)c1c(O)c2ccccc2oc1=O	-34	5	93*	-10	-12
CC(=O)c1ccc(N2CCN(C(=O)CCCn3c(=S)[nH]c4cc5c(cc4c3=O)OCO5)CC2)cc1	17	3	5	8	63*
Cn1ccnc1SCc1ccc([N+](=O)[O-])cc1	14	1	99*	3	15
O=C(O)CCC(=O)Nc1ccc2c(c1)Cc1cc(NC(=O)CCC(=O)O)ccc1-2	-5	13	99*	-1	.
CCOC(=O)C1CCN(C(=O)COC(=O)c2ccccc2C(=O)c2ccc(Cl)cc2)CC1	22	.	6	6	.
NC(=O)c1c(NC(=O)c2ccc(N3C(=O)CCC3=O)cc2)sc2c1CCCC2	49	.	93*	5	.
SMILES	PfGluPho inh	M18AAP inhibitor	ALR H2O2 inh	Cardio protect	PHOSPHO1 block
CC(C)c1ccc(NC2CCCN(C(=O)CCN3CCOCC3)C2)cc1 (stereo not given)	27	-2	55	-4	29
Cc1ccc(/C=C/S(=O)(=O)NCC(=O)OCC(=O)Nc2c(F)cccc2F)cc1	-8	.	.	-6	.
S=c1[nH]nc(C2CCCCC2)n1/N=C/c1ccccn1	27	15	96*	3	-99
Cc1cccc(C)c1NC(=O)CNC(=O)c1cccnc1	-11	-18	-3	4	23
Cc1[nH]nc2c(=S)[nH]c(=O)[nH]c12	14	.	.	0	.
O=C(O)c1cc([N+](=O)[O-])ccc1C(=O)Nc1cccc([N+](=O)[O-])c1	6	-3	.	4	.
Cc1c(Cl)cccc1NC(=O)COC(=O)Cn1cnc2c1c(=O)n(C)c(=O)n2C	11	.	-3	3	.
Cc1ccc(CNC(=O)CCNS(=O)(=O)c2cccc3nsnc23)cc1	5	2	.	-2	14
Oc1ccc(Cl)cc1/C=N/c1nccs1	-15	-2	.	16	9
c1ccc(NCCSc2nc3ccccc3s2)cc1	-9	.	.	-12	.
NC(=O)COc1ccc2oc(=O)cc(-c3cc4ccccc4o3)c2c1	5	1	.	71*	30
CN1N=C(c2ccc(Cl)cc2)CC(c2ccc(Cl)cc2)C1=O (stereo not given)	-20	3	.	-6	-104
CCn1c(=O)n(CC)c2cc(N3CCCC3)c(NC(=O)c3ccc(C)cc3)cc21	41	28*	99*	7	17
Cc1nn(-c2ccccc2)c2[nH]c(=O)c(CNCCN3CCOCC3)cc12	-3	-4	91*	4	-13
COc1ccc(Cc2nnc(SCC(=O)Nc3ncc(C)s3)o2)cc1	1	21	-5	-2	0
CCc1nnc(NC(=O)CSc2ccc(-c3ccco3)nn2)s1	-1	4	-5	3	72*
O=C(CCSCc1ccccc1F)NCc1ccc(F)cc1	0	9	3	-4	23
Cc1ccc(CSc2n[nH]c(N)n2)cc1	-2	-3	0	-4	-3
COCCCNC(=O)CCc1nnc(Cc2ccc(-c3ccccc3)cc2)o1	12	-2	.	-5	41
O=c1c2sc3ccccc3c2[nH]c(=S)n1CCN1CCOCC1	12	1	96*	-3	-10
COc1cc(/C=N/NC(=O)CNC(=O)c2ccco2)ccc1O	1	-8	99*	5	27
CC(C)Oc1ccc(CNC(=S)N/N=C/c2ccc([N+](=O)[O-])cc2)cc1	19	-6	-3	-9	74*
Cc1ccc(S(=O)(=O)NCc2nnnn2-c2ccc(F)cc2)cc1	-9	.	.	-1	.
CN(C(=O)CSc1n[nH]c(=O)[nH]c1=O)c1ccccc1	-21	.	-4	2	.
Nc1ccc(S(N)(=O)=O)cc1	-3	.	-10	13	.
SMILES	PfGluPho inh	M18AAP inhibitor	ALR H2O2 inh	Cardio protect	PHOSPHO1 block
Cc1c(Cl)cccc1NC(=O)CSc1nc(=O)n(CCCN2CCOCC2)c2c1CCC2	-8	.	94*	0	.
Cc1cccc(Nc2c(-c3ccc(N4CCOCC4)cc3)nc3ncccn23)c1	4	-1	95*	-9	-11
CCCCN(CCCC)c1ccc(C(=O)c2ccccc2C(=O)O)c(O)c1	-27	1	90*	3	37
COc1ccccc1C(=O)Nc1ccnn1C1CCN(C/C=C/c2ccccc2)CC1	11	-4	-3	-3	28
CCOC(=O)c1c(-c2cccc(C)c2)csc1NC(=O)C1CC=CCC1C(=O)O (stereo not given)	-42	-16	98*	-5	-12
CC(=O)NC(=S)NNC(=O)COc1ccc([N+](=O)[O-])cc1	1	8	21	6	67*
COc1ccc(/C=N/Nc2nc(-c3cccnc3)nc3ccccc23)cc1OC	-3	9	.	10	8
CC1CCCCC12NC(=O)N(CC(=O)N1CCN(S(=O)(=O)/C=C/c3ccccc3)CC1)C2=O (stereo not given)	5	.	-1	5	.
COc1ccc(CC(=O)N2CCN=C2SCc2cccc([N+](=O)[O-])c2)cc1	-19	16	99*	10	27
